Measurements reported in PMC4336329 (PLoS ONE, 2015).
Out of some 310,000 compounds screened, about 14,000 (4.5%) showed an effect of 50% or more. The effect is printed as a negative number. The list comes from a sample in which strong results are over-represented; it also holds similar structures and randomly drawn compounds.

molecular target: human ether-à-go-go-related gene (hERG) potassium channel (human, UniProt Q12809); assay: primary screen, population patch clamp on CHO cells stably expressing hERG; higher = less effect of the substance
Sequence (Q12809 whole entry, looked up): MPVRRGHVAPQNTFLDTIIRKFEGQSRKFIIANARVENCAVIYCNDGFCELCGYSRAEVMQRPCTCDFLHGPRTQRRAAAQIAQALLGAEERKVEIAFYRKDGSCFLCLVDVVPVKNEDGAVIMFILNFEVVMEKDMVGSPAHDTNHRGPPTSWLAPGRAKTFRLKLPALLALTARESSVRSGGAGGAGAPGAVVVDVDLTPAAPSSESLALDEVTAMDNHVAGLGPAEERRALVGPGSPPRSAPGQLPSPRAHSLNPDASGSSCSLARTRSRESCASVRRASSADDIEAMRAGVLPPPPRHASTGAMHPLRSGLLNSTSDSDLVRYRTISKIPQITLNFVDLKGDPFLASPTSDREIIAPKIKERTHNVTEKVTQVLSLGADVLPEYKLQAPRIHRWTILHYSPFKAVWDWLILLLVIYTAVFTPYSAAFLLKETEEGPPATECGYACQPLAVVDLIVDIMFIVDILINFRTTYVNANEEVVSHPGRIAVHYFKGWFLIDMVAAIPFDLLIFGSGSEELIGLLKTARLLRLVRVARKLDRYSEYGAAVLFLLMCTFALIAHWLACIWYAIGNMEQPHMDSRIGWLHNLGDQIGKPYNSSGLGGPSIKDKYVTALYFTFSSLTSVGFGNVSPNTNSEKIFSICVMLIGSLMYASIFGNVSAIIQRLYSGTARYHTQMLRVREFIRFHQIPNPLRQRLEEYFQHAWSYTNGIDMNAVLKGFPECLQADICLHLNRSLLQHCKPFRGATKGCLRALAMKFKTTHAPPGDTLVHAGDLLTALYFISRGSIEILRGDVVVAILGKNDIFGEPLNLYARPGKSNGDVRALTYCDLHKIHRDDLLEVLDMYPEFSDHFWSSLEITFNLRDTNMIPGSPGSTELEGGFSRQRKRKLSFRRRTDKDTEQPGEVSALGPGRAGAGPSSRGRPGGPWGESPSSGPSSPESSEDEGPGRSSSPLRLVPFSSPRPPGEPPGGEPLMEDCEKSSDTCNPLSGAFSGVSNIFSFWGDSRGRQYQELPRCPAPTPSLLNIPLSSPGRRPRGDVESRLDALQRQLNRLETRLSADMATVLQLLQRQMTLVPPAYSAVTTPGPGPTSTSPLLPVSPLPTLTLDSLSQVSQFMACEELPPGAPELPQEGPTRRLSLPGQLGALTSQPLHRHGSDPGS
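Also: peak tail current of the secondary pulse compared with the same well before compound.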

Row | Structure (SMILES) | hERG current change (%, negative = inhibition) at 10uM [%]
1 | CC(=O)c1cccc(CN2CCCC(CCC(=O)NCc3ccccc3F)C2)c1 (centres unmarked) | -48.5
2 | COc1ccc(N2CCN(Cc3nnc(-c4ccccc4)o3)CC2)cc1 | -0.362
3 | COc1ccc(NC(=O)CN(C)C(=O)CCCNC(=O)c2ccc(Cl)cc2)cc1 | -30.8
4 | O=C(c1ccc2c(=O)n3c(nc2c1)CCCCC3)N1CCN(c2ccc(F)cc2)CC1 | -42.1
5 | CC1CN(CCOc2ccc(Cl)cc2Cl)CC(C)O1.O=C(O)C(=O)O (centres unmarked) | -24.6
6 | O=C(NC1CCCCC1)c1cc(-c2ccc(O)cc2)on1 | 0.886
7 | COc1cccc(N2CCN(C(=O)c3ccc(CS(=O)c4ccccc4Cl)o3)CC2)c1 (centres unmarked) | -30.8
8 | COc1ccc(CN2CCN(Cc3ccccc3C(F)(F)F)CC2)c(OC)c1.O=C(O)C(=O)O | -74.2
9 | O=c1c[n+]([O-])c2ccccc2n1OCc1ccccn1 | 18.9
10 | CCCCCCC1CC(C)(C(=O)C[NH2+]c2nncs2)OC1=O.[Br-] (centres unmarked) | -66.3
11 | CC(C)(C)C(=O)NC1CCN(C(=O)N2CCCC2)CC1 | 10.2
12 | CCSc1ccccc1C(=O)N1CCN(c2ccccc2F)CC1 | 17.6
13 | COc1cc2c(cc1OC)C(C)N(CCc1ccc(Cl)cc1)CC2.O=C(O)/C=C\C(=O)O (centres unmarked) | -70.2
14 | CN(CC1COCCO1)C(=O)c1cc(COc2c(F)cccc2F)on1 (centres unmarked) | 6.62
15 | Cc1ccc(-c2c[n+](CC(=O)Nc3ccccc3)c3n2CCC3)cc1.[Cl-] | -27.8
16 | Cc1cccc(C(=O)NCC(c2ccc(F)cc2)N2CCOCC2)c1 (centres unmarked) | -2.49
17 | Cc1ccc(S(=O)(=O)N2CCN(C)CC2)cc1C(=O)NC1CCCCC1 | -19.5
18 | COc1ccc(NC(=O)c2ccccc2NC(=O)C2CC=CCC2C(=O)O)cc1 (centres unmarked) | 15.6
19 | CCOCCCNC(=O)c1cc2c(-c3ccc(Cl)cc3)nn(C)c2s1 | 9.31

Row | Structure (SMILES) | hERG current change (%, negative = inhibition) at 10uM [%]
20 | Fc1ccc(NC(=S)N2CCCC2)cc1 | -1.37
21 | O=S(=O)(NCCCCCNS(=O)(=O)c1ccccc1)c1ccccc1 | -2.98
22 | O=C(CSc1nnc(NC(=O)c2ccc(F)cc2F)s1)NC1CCCC1 | 17.7
23 | COc1ccc(CN2C(=O)[C@H]3Cc4c([nH]c5ccccc45)C(C)(C)N3C2=O)cc1 | 7
24 | CCCn1c(CNC(=O)Cc2ccccc2)nc2ccccc21 | -21.3
25 | O=C(COC(=O)C1CC(=O)N(CCc2ccccc2)C1)c1ccc[nH]1 (centres unmarked) | -41.8
26 | COc1ccccc1N1CCN(Cc2cc(=O)c(OCC(=O)Nc3ccccc3)co2)CC1 | 25.5
27 | C#CCOCCOCCOCCNc1nc(N2CCN(C(=O)[C@H]([C@@H](C)CC)n3cc([C@@H](N)CO)nn3)CC2)nc(N2CCN(C(=O)[C@H](CCCCN)n3cc([C@@H](N)CC(C)C)nn3)CC2)n1.Cl | -0.687
28 | Cn1c(=O)c(=O)n(C)c2cc(S(=O)(=O)NCCOc3ccccc3Cl)ccc21 | 1.26
29 | CC(C)OCCCn1c(=O)c2ccccc2n2c(CCC(=O)NCc3ccccn3)nnc12 | -14.4
30 | CC1CCN(C(=O)CNC(=O)CNC(=O)Cc2ccccc2)CC1 | 4.9
31 | CC(=O)c1cccc(Nc2cc(C)nc3ccccc23)c1.Cl | -64
32 | NC(=O)C1CCN(C2=C(Cl)C(=O)c3ccccc3C2=O)CC1 | 13.6
33 | Cc1csc2ncc(C(=O)N3CCc4ccccc43)c(=O)n12 | 15.1
34 | Cc1cc(C)nc(N2CCC(C(=O)Nc3ccc4c(c3)CCC4)CC2)n1 | 17.3
35 | O=C(COC(=O)/C=C/c1ccc(OC(F)F)cc1)NCCN1C(=O)CSC1=O | -60.8
36 | COc1ccc(-c2nnc(NC(=O)c3ccc(S(=O)(=O)N4CCCc5ccccc54)cc3)o2)cc1 | 0.175
37 | Cc1ccc(CNC(=O)C2CCN(S(=O)(=O)c3ccc(Br)s3)CC2)cc1 | 3.77
38 | CCOC(=O)c1ccc(N2C(=O)CC(Nc3ccc(CCO)cc3)C2=O)cc1 (centres unmarked) | -25.5

Row | Structure (SMILES) | hERG current change (%, negative = inhibition) at 10uM [%]
39 | CCOc1cc(CNc2ncn[nH]2)ccc1OCC(=O)NC(C)(C)C | 5.22
40 | Cc1ccc(C(=O)Cn2c(=N)n(CCN3CCOCC3)c3ccccc32)cc1.[Br-] | -59.9
41 | CCOc1ccc(C(=O)CN2CCN(S(=O)(=O)c3ccc(F)cc3)CC2)cc1 | -63
42 | CC1(C)CC(=O)C(Sc2ccccc2)=C(O)C1 | 15.8
43 | CCC1(C)CC(C(N)=S)CCO1 (centres unmarked) | 27.4
44 | COc1cc(NS(=O)(=O)c2ccc(NC(=O)c3ccc(C)o3)cc2)nc(OC)n1 | -9.23
45 | CCN1CCN(c2ncc(C(=O)Nc3c(F)cc(F)cc3Br)c3ccccc23)CC1 | -60
46 | Cc1ccccc1-c1ncc(CN2CCN(C3CCCC3)C(CCO)C2)cn1 (centres unmarked) | -25.8
47 | COc1ccc(-c2[nH]ncc2[C@@H]2C[C@H]3CN(Cc4ccccc4C)C(=O)[C@]34CCCN24)cc1 | -51.7
48 | Cn1cnnc1SCc1ccc(C(=O)N/N=C/c2cccs2)cc1 | 4.87
49 | O=C1CC(N2CCN(C3CCc4ccccc4C3)CC2)C(=O)N1c1ccccc1 (centres unmarked) | -64.6
50 | CC1CCC(NC(=O)C2CC(=O)N(c3ccc4c(c3)OCCO4)C2)CC1 (centres unmarked) | 8.92
51 | COc1cc(/C=C/C(=O)NC(C)C2CC3CCC2C3)cc(OC)c1OC (centres unmarked) | 10.6
52 | CN1CCN(c2nc(NCCOC34CC5CC(CC(C5)C3)C4)nc(OCC(F)(F)F)n2)CC1 | -60.8
53 | CCOC(=O)c1cnc2ccc(Br)cc2c1NCCCN1CCOCC1 | -39
54 | COc1ccc(NC(=O)c2ccc(COc3ccccc3Br)o2)c(OC)c1 | 10.5
55 | Cc1nc2ccccn2c1CN(C)C(=O)C1CCC(=O)N(Cc2cccc(F)c2)C1 (centres unmarked) | -80.2
56 | O=C1NC(=O)N(c2ccccc2)C1=O | 19.9
